LNCaP diff act: activators of LNCaP prostate cell differentiation; flow cytometry side scatter, 4 d; side scatter shift, % at 10 µM; 24,000 compounds, 0.56% hits;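 active = side scatter shift above 30%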;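 note: androgen-responsive LNCaP prostate cancer cells in charcoal-stripped serum medium; percent of cells past a gate set so DMSO wells show 10% shift; higher shift means more granular cells and more differentiation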
S aureus QS inh: S. aureus quorum sensing inhibition; S. aureus RN6390 RNAIII-GFP reporter, AIP-induced, flow cytometry 3 h; inhibition, % at 2 µM; 24,000 compounds, 0.3% hits; AID 527;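 active = share of bacteria positive for the green fluorescent reporter and its mean brightness both inhibited by 50% or more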;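 note: 0% = AIP-stimulated control and 100% = unstimulated bacteria without AIP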
Active calls of the source: *. Hits are enriched below; roughly 0.83% of the tested compounds scored in any of these assays.

SMILES | LNCaP diff act | S aureus QS inh
Cc1cccc(N2CCN(C(=O)c3cc4c(C)nc5ccccc5c4o3)CC2)c1C | 4.0 | 6.2
Cc1nc2ccc(S(=O)(=O)NCC(=O)N3CCC(C)CC3)cc2s1 | 15.0 | -0.8
COc1nc(-c2ccc(Cl)cc2)ccc1-c1noc(-c2ccncc2)n1 | 8.0 | 0.3
N=c1n(CCN2CCCCC2)c2ccccc2n1CC(O)COc1ccccc1 (stereo not given) | 64.0* | 2.3
CCC(=O)Nc1nonc1-c1nc2ccccc2n1CC(C)C | 1.0 | -0.3
COc1ccc(-n2cc(-c3ccccc3)c3c(N4CCN(CCO)CC4)ncnc32)cc1 | 44.0* | 1.4
Cc1ccc2c(c1)NC(=O)C(CC(=O)N(C)Cc1ccccc1)O2 (stereo not given) | 7.0 | 2.5
Cc1noc(/C=C/N(C)C)c1S(=O)(=O)N1CCCC(C(=O)NCCC2=CCCCC2)C1 (stereo not given) | 13.0 | -1.7
CC1(C)CC(=O)c2cc(OCC(=O)NCc3cccnc3)ccc2O1 | 11.0 | -0.6
CN(C)c1ccc(CNn2cnnc2)cc1 | 4.0 | -0.2
Cc1cc(=O)n2nc(N3CCCC(C(=O)NCCCN4CCc5ccccc5C4)C3)sc2n1 (stereo not given) | 38.0* | 1.7
CCCCOc1ccccc1-c1cc(C(=O)O)[nH]n1 | 21.0 | 1.4
Cn1nc(-c2ccc(Cl)cc2)c2cc(C(=O)NCCCN3CCOCC3)sc21 | 31.0* | -0.3
Cc1cc(NC(=O)C2CCCCC2)nc2c1c(=O)oc1ccccc12 | 9.0 | -4.1
